The text below walks through data of PubChem BioAssay AID624300 (Southern Research Specialized Biocontainment Screening …, 2012).

SMILES strings stand for the structures. Screen size: about 2,400 compounds; about 360 (15%) were called active.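 The calls were made as follows: active = viability falls under 70% at one or more tested concentrations, taken as toxicity; inactive = viability stays over 70% at every dose.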 These entries were drawn from the full list. Measured potencies and affinities stand elsewhere.

This assay can be described thus: viability loss in HeLa cells – cytotoxicity control for MgcRacGAP inhibitor project, dose response (AID 624300). The following applies: CellTiter-Glo luminescence, 24 h; series mostly up to 100 µM. In general terms: In ATP-based viability assays light output follows the ATP content of the culture.
For the molecule `CN1CCN(Cc2coc3c(Cl)cc(Cl)cc3c2=O)CC1`, the result was inactive.
The value for `CN1C(=O)C2C(c3ccc(N(C)C)cc3)=NN(Cc3ccccc3)C2C1=O` (stereo not drawn) was “inactive”; that for `CC(C(=O)Nc1ccc2c(c1)OCO2)N1CCN(C)CC1` (stereo not drawn) was “inactive”.
The value for `CCN(CC)CCn1c2ccccc2c(=O)c2c(O)ccc(O)c21` was “inactive”.
As to `CCN(CC)CCCNCC(=O)Nc1cc(C)on1`, the result was inactive.
For `COc1ccc(-n2c(=O)c3c4c(sc3n3c(=S)[nH]nc23)CCCC4)cc1` the value was “inactive”; for `c1cc2c(cc1CNc1ccc(N3CCOCC3)cc1)OCO2`, “inactive”.
For `COc1cc(/C=N/n2c(C3CCCCC3)n[nH]c2=S)ccc1O`, the molecule was classed as inactive.
For `CN1CCN(/N=C/c2nc(-c3ccc(Cl)cc3)n3ccccc23)CC1`, the molecule was called inactive.
With `Oc1ccc(N2CCN(C(c3cccs3)c3nnnn3CCc3ccccc3)CC2)cc1` (stereo not drawn), the molecule was called inactive.
For `Cc1ccc(NC(=O)CCC(=O)N/N=C/c2ccc(O)cc2)cc1` the value was “inactive”; for `Cn1cccc1CC(=O)N/N=C/C=C/c1ccco1`, “inactive”.
Regarding `Cc1ccc(Nc2n[nH]c(=S)s2)c(C)c1`, the outcome was inactive.
The value for `O=C(CNC1CC1)Nc1cc(C(F)(F)F)ccc1Cl` was “inactive”; that for `CCC1=NN2C(=N)/C(=C\c3ccc(SCc4ccco4)o3)C(=O)N=C2S1` was “inactive”.
The value for `O=C(COc1ccccc1[N+](=O)[O-])N/N=C/c1ccc(O)cc1` was “inactive”.
Take `CCOc1cc(/C=N/NC(=O)c2ccccc2OCc2ccc(F)cc2)ccc1O`: the outcome was inactive.
For `O=C(N/N=C/c1ccc(O)c(O)c1)c1cccc(S(=O)(=O)N2CCCCC2)c1` the value was “inactive”.
For `CC(=O)Nc1ccc(OC(=O)c2cc3ccccc3oc2=O)cc1` the value was “inactive”; for `CCOC(=O)Nc1ccc(OC(=O)Oc2ccc(NC(=O)OCC)cc2)cc1`, “inactive”.
The value for `C=CCc1cc(C=Nc2ccc(N3CCOCC3)cc2)cc(OCC)c1O` was “inactive”; that for `CCc1nnc(N/N=C/c2c(C)[nH]c3ccccc23)n1N` was “inactive”.
For `CCN1CCN(C(C)C(=O)NC2CCCCC2)CC1` (stereo not drawn), the call was inactive.
Regarding `C/C(=N/Nc1ccc(C(=O)O)cc1)c1ccc2c(c1)Nc1ccccc1S2`, the molecule was classed as inactive.
In the case of `C/C(=N\NC(=O)c1ccccc1F)c1ccc2c(c1)Nc1ccccc1S2`, the molecule was classed as inactive.
For `N#CC1=C(S)N(c2ccccc2)C2(CCCCC2)NC1=O` the value was “inactive”; for `CC1(C)O[C@@H]2[C@H](O1)[C@@H](COS(=O)(=O)O)O[C@H]2n1c(=S)[nH]c2c(=O)[nH]c(N)nc21`, “inactive”; for `Cc1c(N(C)C)nc2ccccc2c1N`, “inactive”.
For `O=C(O)CC1SC(=Nc2ccc(O)cc2)NC1=O` (stereo not drawn) the value was “inactive”; for `COc1cc(/C=N/NC2=NCCCCC2)ccc1O`, “inactive”.
The value for `S=c1[nH]nc(Nc2ccccc2Cl)s1` was “inactive”; that for `O=C1NC(=NCc2ccccc2)S/C1=C/c1ccc(O)cc1` was “inactive”.
`O=C1NC(=S)S/C1=C\C=C\c1ccc([N+](=O)[O-])o1`: the call was inactive.
Turning to `Cc1cc(/C=C2\SC(=S)NC2=O)c(C)[nH]1`, the outcome was inactive.
The value for `COc1cc(/C=C2\SC(=Nc3ccc(Cl)c(C(=O)O)c3)NC2=O)c(Br)c(Br)c1O` was “inactive”; that for `CCOC(=O)C1CCN(Cc2cccc(Oc3ccccc3)c2)CC1` was “inactive”.
The value for `COc1cc(/C=N/NC(=O)c2cn(-c3cccc(C)n3)cn2)ccc1O` was “inactive”; that for `COc1cc([C@H]2OC[C@H]3[C@@H]2CO[C@H]3c2ccc(O)c(OC)c2)ccc1O` was “inactive”.
The value for `O=C(CN1CCN(c2ccc(O)cc2)CC1)N(C1CC1)C1CCS(=O)(=O)C1` (stereo not drawn) was “inactive”.
For `N#C/C(=C/c1ccc(O)c(O)c1)C(=O)NCc1ccc(Cl)cc1`, the call was inactive.
For `C=CCc1ccc(OCCOCCNCCCC)c(OC)c1` the value was “inactive”; for `COc1ccc(CNCC(=O)Nc2cc(OC)cc(OC)c2)cc1`, “inactive”.
For the molecule `COc1ccc(NC2CCCN(C(=O)c3ccc4[nH]c(C)c(C)c4c3)C2)cc1` (stereo not drawn), the molecule was called inactive.
For `Cc1ccc(NC(=O)CCC(=O)N/N=C/c2ccc(O)cc2O)cc1` the value was “inactive”; for `C=CCc1cccc(C=Nc2cc(Br)ccc2O)c1O`, “inactive”; for `Cc1ccc(O)c(N=Cc2cc(Cc3ccccc3)cc([N+](=O)[O-])c2O)c1`, “inactive”.
For `Cc1cccc(C=Nc2ccc3c4c(cccc24)CC3)c1O` the value was “inactive”; for `Cc1ccc(O)c(N=Cc2sc3ccccc3c2Cl)c1`, “inactive”; for `O=C(CN1CCN(c2ccccn2)CC1)Nc1ccc(F)cc1`, “inactive”.
On to `CCOc1cc(C=NNC(=O)c2cccc(S(=O)(=O)N3CCCC3)c2)ccc1O`, for which the outcome was inactive.
The value for `COCCCNC(=O)/C(C#N)=C/c1c(N2CCN(c3ccc(OC)cc3)CC2)nc2c(C)cccn2c1=O` was “inactive”.
With `O=C(c1ccco1)N1CCN(Cc2cccc([N+](=O)[O-])c2)CC1`, the outcome was inactive.
Take `COc1cc(OC)c(OC)cc1/C=N/N(C)c1ccccc1`: the molecule was called inactive.
Consider `COc1cc(/C=N/N(C)c2ccccc2)ccc1O`, for which the result was inactive.
As to `COc1ccc(Cn2c(O)c(/C=N/NC(=O)c3cccnc3)c3ccccc3c2=O)cc1`, the molecule was called inactive.
`CCOC(=O)c1[nH]c2ccccc2c1NC(=S)Nc1ccccc1C`: the outcome was inactive.
On to `CCN(CC)S(=O)(=O)c1ccc(C)c(NC(=O)CN2CCN(C)CC2)c1`, for which the outcome was inactive.
For `Cc1nc(Cl)cc(N/N=C/c2ccc(O)cc2O)n1` the value was “inactive”.
For `Oc1ccc(/C=N/Nc2cccc(Cl)n2)c(O)c1` the value was “inactive”; for `Oc1ccc(/C=N/Nc2nc(N3CCCC3)nc(N3CCCC3)n2)cc1O`, “inactive”; for `Oc1ccc(/C=N/Nc2cc(N3CCOCC3)nc(N3CCOCC3)n2)cc1`, “inactive”.
The value for `CCOc1cc(/C=N/n2cnnc2)ccc1O` was “inactive”; that for `CC1CCC/C(=C\Nc2ccc(O)cc2)C1=O` (stereo not drawn) was “inactive”; that for `CCOCCCNC(=O)CN1CCN(c2ccc(F)cc2)CC1` was “inactive”.
Consider `CC(C)=C(NC(=O)c1ccccc1)C(=O)N/N=C/c1ccc(O)cc1`, for which the result was inactive.
For `O=C(NN=Cc1ccc(O)cc1)c1ccccc1NS(=O)(=O)c1cccs1` the value was “inactive”.
For `C=CCc1cc(Cl)ccc1OCCNCCN1CCOCC1` the value was “inactive”.
For `CCCS(=O)(=O)N1CCN(C2Cc3ccccc3C2)CC1`, the result was inactive.
For `C=CCOC(=O)c1cc(-c2ccc(/C=C3\C(=O)NC(=O)C(C#N)=C3C)o2)ccc1Cl`, the molecule was classed as inactive.
On to `CCN1CCN(CC(=O)Nc2cc(C(F)(F)F)ccc2OCCOC)CC1`, for which the call was inactive.
For the molecule `COCCNC(=O)Cn1cc(/C=N/NC(=O)c2ccc(Oc3ccc(O)cc3)cc2)c2ccccc21`, the molecule was called inactive.
In the case of `CCOc1cc(-c2nc3ccccc3s2)ccc1O`, the outcome was inactive.
The value for `CCOc1cc(/C=N/n2c(C)nnc2C)ccc1O` was “inactive”.
